# Experimental data: article PMC4336329 (PLoS ONE, 2015)
# The campaign covered roughly 310,000 compounds. About 14,000 (4.5%) showed an effect of 50% or more. The effect is printed as a negative number. Shown is part of a subset that was picked to be rich in strong results.
# Target: human ether-à-go-go-related gene (hERG) potassium channel (human, UniProt Q12809)
# Assay: primary screen, population patch clamp on CHO cells stably expressing hERG; higher = less effect of the substance
# Experimental: Briefly, Chinese hamster ovary (CHO) cells stably expressing the hERG channel were dislodged from tissue culture flasks and dispensed into PPC plates. […] During the recording, background leak currents were estimated by a 100 ms step to -80 mV from an initial holding potential of -70 mV and subtracted from the subsequent current measurement. The campaign was conducted in two phases using slight differences in recording protocol. In the first phase, the initial voltage pulse used a 100 ms step to -30 mV from a holding potential of -70 mV, a 2 s conditioning step to +25 mV, and a 2 s test step to -30 mV. During the second phase of the screen, the potential during the conditioning step was raised to +45 mV. In both phases of the campaign, a secondary voltage pulse was applied using the same parameters as the second phase initial pulse. The initial and secondary pulses were applied in the absence of compound, and upon application of 1 μM and 10 μM test concentrations. […]
# 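Note: peak tail current of the secondary pulse compared with the same well before compound.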
# Chain of human ether-à-go-go-related gene (hERG) potassium channel (Q12809 whole entry, looked up): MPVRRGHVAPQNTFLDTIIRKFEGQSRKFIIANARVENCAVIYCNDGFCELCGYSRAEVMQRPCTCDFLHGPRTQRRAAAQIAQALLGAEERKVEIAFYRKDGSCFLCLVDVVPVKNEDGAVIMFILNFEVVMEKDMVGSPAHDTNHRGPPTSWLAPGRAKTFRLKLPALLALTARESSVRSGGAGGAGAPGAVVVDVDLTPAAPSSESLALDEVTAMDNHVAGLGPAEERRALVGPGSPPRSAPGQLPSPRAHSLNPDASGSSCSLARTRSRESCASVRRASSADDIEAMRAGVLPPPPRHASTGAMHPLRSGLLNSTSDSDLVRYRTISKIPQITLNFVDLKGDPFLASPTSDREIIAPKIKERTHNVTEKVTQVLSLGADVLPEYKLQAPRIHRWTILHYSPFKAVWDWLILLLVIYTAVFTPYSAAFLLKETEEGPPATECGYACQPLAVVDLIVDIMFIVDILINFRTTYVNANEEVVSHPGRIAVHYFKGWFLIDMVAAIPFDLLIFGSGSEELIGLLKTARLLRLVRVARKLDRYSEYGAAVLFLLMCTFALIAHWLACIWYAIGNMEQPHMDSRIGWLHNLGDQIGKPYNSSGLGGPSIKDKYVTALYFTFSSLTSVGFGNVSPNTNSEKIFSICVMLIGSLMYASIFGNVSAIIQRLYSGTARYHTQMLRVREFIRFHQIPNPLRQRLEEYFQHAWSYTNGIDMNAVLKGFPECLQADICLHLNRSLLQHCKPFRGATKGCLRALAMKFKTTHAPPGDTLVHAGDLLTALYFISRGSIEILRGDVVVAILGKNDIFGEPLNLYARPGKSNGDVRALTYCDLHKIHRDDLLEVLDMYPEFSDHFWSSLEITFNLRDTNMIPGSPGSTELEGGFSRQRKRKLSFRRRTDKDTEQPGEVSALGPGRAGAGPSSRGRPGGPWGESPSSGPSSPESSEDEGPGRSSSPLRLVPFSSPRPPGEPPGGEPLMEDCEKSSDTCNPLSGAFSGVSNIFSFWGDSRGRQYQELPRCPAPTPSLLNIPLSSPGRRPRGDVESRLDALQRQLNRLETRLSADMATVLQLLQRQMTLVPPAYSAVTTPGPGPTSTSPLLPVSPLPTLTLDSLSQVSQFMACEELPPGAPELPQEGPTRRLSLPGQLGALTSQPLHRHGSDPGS
row,Compound,"hERG current change (%, negative = inhibition) at 10uM"
1,C=CCn1c(=O)n2ncnc2c2c3c(sc21)CCCC3,-59.3%
2,O=C1c2ccccc2NC(c2c(Cl)cccc2Cl)N1Cc1ccccc1 (stereo not shown),7.98%
3,Cc1ccc(S(=O)(=O)CC(=O)N(CCCN(C)C)c2nc3ccc(C)cc3s2)cc1.Cl,-43.9%
4,O=C(OC(C(=O)Nc1ccc([N+](=O)[O-])cc1Br)c1ccccc1)c1ccccc1 (stereo not shown),5.91%
5,N#Cc1ccc(CN2CCN(C(=O)c3cn(Cc4ccccc4)nc3-c3cccnc3)CC2)cc1,-72.9%
6,CCN(CC)C(=O)CSc1nnc(-c2ccccn2)n1-c1ccc(C)c(C)c1,-24.8%
7,O=C(c1cccs1)N1CCCC(c2nc3c(nnn3Cc3c(Cl)cccc3Cl)c(=O)[nH]2)C1 (stereo not shown),-46.9%
8,Cc1ccc2[nH]c(O)c(N=NC(=O)CCc3ccccc3)c2c1Br,10.5%
9,Cc1ccc(NC(=O)c2sc3ncnc(N4CCN(c5ccccn5)CC4)c3c2C)c(C)c1,-48.4%
10,O=C(C1CCN(c2nc(-c3ccccc3)nc3c2CCC3)CC1)N1CCC(O)CC1,-33.4%
11,C=CCN1C(=O)C(C)(C)Nc2ccccc21,6.7%
12,O=C(COc1ccc(Cl)cc1)Nc1cccc(-c2ccc(N3CCOCC3)nn2)c1,0.684%
13,COc1ccc(/C=N/n2c(=O)[nH]c3c([nH]c4ccc(Br)cc43)c2=O)cc1CN1CCOCC1,5.45%
14,CCCCOC(=O)Cn1c(=N)n(CCC)c2ccccc21.Cl,-31.5%
15,CC(C)(C)n1nnnc1C(c1cccnc1)N1CCN(C(=O)c2ccco2)CC1 (stereo not shown),-15.1%
16,Cc1cc(NC(=O)C(C)SCC(=O)N(C)CC(=O)Nc2ccc(F)cc2)no1 (stereo not shown),7.59%
17,CCOc1ccc(C(=O)NCCCCNC(=O)c2ccc(OCC)cc2)cc1,21.8%
18,COc1ccc(OC)c(S(=O)(=O)N2CCN(c3ccccn3)CC2)c1,-12.5%
19,Cc1ccc(Cn2nnc3c(=O)n(CC(=O)c4ccccc4)cnc32)cc1,-0.591%
20,COc1ccc(CCC(C)NCCc2ccc(Cl)cc2Cl)cc1 (stereo not shown),-71.8%
21,Cc1ccccc1C(=O)Nc1ccnn1C1CCN(Cc2cccnc2)CC1,-77.4%
22,COc1ccccc1C(c1nnnn1C(C)(C)C)N1CCCCCC1 (stereo not shown),-20.9%

row,Compound,"hERG current change (%, negative = inhibition) at 10uM"
1,CC(C)OC(=O)CSc1nnc(SCc2cccc3ccccc23)s1,7.07%
2,COc1ccc(Cl)cc1NC(=O)C1CCCN(c2ncnc3c2nc2n3CCCCC2)C1 (stereo not shown),-37.6%
3,CCOc1ccccc1N1CC(C(=O)NNC(=O)c2cc(OC)c(OC)c(OC)c2)CC1=O (stereo not shown),9%
4,O=C(NCc1cccc(C(F)(F)F)c1)c1cccc(Cl)c1Cl,10.5%
5,COCCNCCCOc1ccc(Br)cc1Cl.O=C(O)C(=O)O,-31.8%
6,O=C(N/N=C/C=C/c1ccccc1)c1cccc(Br)c1,5.3%
7,COc1cc(NC(=O)CSc2nnc3ccc(-c4cccnc4)nn23)cc(OC)c1,-9.05%
8,CC1CCCN(CCCOc2ccc(Cl)cc2Br)C1.O=C(O)C(=O)O (stereo not shown),-70.5%
9,COc1ccc(C2N=C(N)N=C(N)N2c2ccccc2OC)cc1OC.Cl (stereo not shown),-11.7%
10,Cc1ccc(C(O)(C(=O)NNc2ccc3ccccc3[nH+]2)c2ccc(C)cc2)cc1.[Cl-],12.9%
11,COc1ccc(CC(=O)OCCN(C)C)cc1.Cl,11.8%
12,Cc1c(Cl)cccc1NC(=O)CCC(=O)NNC(=O)c1ccco1,18.3%
13,COc1cc2c(cc1OC)C(C)N(S(=O)(=O)c1ccc(C)cc1)CC2 (stereo not shown),-15%
14,CCn1c(SCC(=O)Nc2ccc(NC(=O)c3ccco3)cc2)nnc1-c1cccs1,11.9%
15,CC(=O)N(CCS(=O)(=O)c1ccc(Cl)cc1)Cc1cccs1,-0.348%
16,COc1ccc(CCC(C)NCc2cc(OC)cc(OC)c2)cc1 (stereo not shown),-42.3%
17,Cc1cccc(-c2ncc(CN3CCC(CO)(CCCc4ccccc4)CC3)cn2)c1,-54.1%
18,O=[N+]([O-])c1ccc(N2CCN(c3cccc(Cl)c3)CC2)cn1,-63.2%
19,Cc1cccc(CN2CCN(CC(C)C)C(CCO)C2)n1 (stereo not shown),17.7%
20,COc1ccc(C2C(C#N)=C(/N=C/N3CCOCC3)OC3=C2C(=O)CC(C)(C)C3)cc1OC (stereo not shown),-13.5%
21,CC1(C)CC(=O)C(C=NCCN2CCN(C(=O)c3ccc(F)cc3)CC2)=C(O)C1,-21.1%
22,COc1ccc(C2=NOC(C(=O)N3CCOCC3)C2)cc1OC (stereo not shown),11.6%

row,Compound,"hERG current change (%, negative = inhibition) at 10uM"
1,CCOC(=O)c1c(NC(=O)CSc2nnc(CN3CCOCC3)n2C)sc2c1CCCC2,-30%
2,CCN(CC(=O)NCc1ccc(Cl)cc1)C(=O)CN1C(=O)NC(CC)(c2ccccc2)C1=O (stereo not shown),-6.03%
3,CC(=O)N1CCN(S(=O)(=O)c2cccc(C(=O)N(Cc3ccccc3)c3cccc(C)c3)c2)CC1,-27.4%
4,CSCCC(NC(=O)COc1cccc2ccccc12)C(=O)O (stereo not shown),0.83%
5,Cc1c(Cl)cccc1NC(=S)NCc1ccccc1,16.5%
6,COc1cccc(CNC(=O)C2CCCN(c3ncnc4c3nc3n4CCCCC3)C2)c1 (stereo not shown),-55.6%
7,Cc1c(CCO)c(=O)n(-c2ccccc2)n1S(=O)(=O)c1ccc(F)cc1,1.37%
8,O=C(c1cccc(C(=O)N2CCN(c3ccccc3F)CC2)c1)N1CCN(c2ccccc2F)CC1,-2.32%
9,COc1ccccc1CNC(=O)COC(=O)c1ccc(Cl)c(N)c1,21.8%
10,Cc1ccc(OS(=O)Nc2cccc3nccnc23)cc1 (stereo not shown),-18.6%
11,Cc1ccccc1NC(=O)C1CCN(c2cnccn2)CC1,-14.7%
12,COc1ccc(Cl)cc1NC(=O)CCCNC(=O)c1ccc(Cl)cc1,-4.84%
13,COc1ccc(C(=O)C2CCCN(Cc3ccc(C#CCCO)cc3)C2)c(OC)c1 (stereo not shown),-51.2%
14,c1ccc2c(C3=NNC(=NC4CC4)SC3)c[nH]c2c1,-20.1%
15,Cc1cc(Cl)ccc1NC(=O)CN1C(=O)NC2(CCCc3ccccc32)C1=O (stereo not shown),-1.38%
16,CC(NS(=O)(=O)c1ccc(NC(=O)N2CCCCC2)cc1)c1ccccc1 (stereo not shown),3.56%
17,Cc1cc(Oc2ccccc2)nc(SCC(=O)Nc2ccccc2)n1,19.4%
18,COc1ccc(N2CCN(C(=O)Cc3ccc(C)cc3)CC2)cc1,-6.07%
19,COc1ccc(S(=O)(=O)Cc2ccc(C(=O)NC3CC3)o2)cc1,-2.21%
20,Cc1cccn2c(=O)c3cc(C(=O)NCc4cccnc4)c(=N)n(CC4CCCO4)c3nc12 (stereo not shown),-75.6%
21,CCc1ccc(CN(C(=O)COc2c(C)cccc2C)C2CCS(=O)(=O)C2)cc1 (stereo not shown),-12.2%
22,O=C(Nc1c2c(nc3ccccc13)CCCC2)c1cccc([N+](=O)[O-])c1,-5.85%

row,Compound,"hERG current change (%, negative = inhibition) at 10uM"
1,Cc1cc(N2CCN(c3ccccc3)CC2)n2nnnc2n1,-3.56%
2,O=C(c1ccccn1)N1N=C2/C(=C/c3ccc(F)cc3)CCCC2C1c1ccc(F)cc1 (stereo not shown),-54.3%
3,CN(C)S(=O)(=O)c1ccc(NC(=O)Cn2ccsc2=N)cc1,13.7%
4,CCOC(=O)N1CCN(C(=O)c2cc(S(=O)(=O)N3CCc4ccccc43)ccc2OC)CC1,-52.1%
5,C/C(=N\NC(=S)Nc1cccc(C)c1)c1ccco1,-6.35%
6,O=C(NC(=S)Nc1ccc(S(=O)(=O)N2CCCC2)cc1)C1CC1,-29.8%
7,CCOC(=O)Cc1nnc(NC(=O)CSc2ncc(-c3ccccc3)nn2)s1,-58.7%
8,COc1ccc(S(=O)(=O)N2CCOCC2)cc1NC(=O)CSc1nnc(C2CC2)n1C1CC1,2.57%
9,CCCSc1nnc(CNS(=O)(=O)c2ccc(C)cc2)n1C,8.4%
10,CCN(Cc1ccc(OC)c(COC)c1)CC1CCCN(CCc2cccc(F)c2)C1 (stereo not shown),-67.7%
11,CN(C)/C=C/C(=O)c1cnc2sccn2c1=O,5.24%
12,O=C(Nc1cccc(Cl)c1)C1CCN(C(=O)c2cccs2)CC1,-16.8%
13,COc1ccc(-n2c(SCC(=O)OC(C)C)nnc2-c2ccccn2)cc1,-14.4%
14,O=C(Nc1ccc(Br)cc1)C1C2C=CC3(O2)C1C(=O)N(CCN1CCCCC1)C3C(=O)NC1CCCCC1 (stereo not shown),-59.8%
15,Cc1ccc(-c2c(C(=O)N/N=C/C3CC=CCC3)nnn2-c2nonc2N)cc1 (stereo not shown),20.5%
16,Cc1nc(C(=O)NC2CC2)sc1C1(C)CC(c2ccccc2)=NO1 (stereo not shown),-8.63%
17,Cc1ccc(S(=O)(=O)c2nc(NCCN(C)C)sc2Cl)cc1,-69.5%
18,CC(NCC(O)c1ccc([N+](=O)[O-])cc1)C12CC3CC(CC(C3)C1)C2 (stereo not shown),-69.4%
19,OC(Cn1c2ccccc2c2ccccc21)C[n+]1cccc2ccccc21.[O-][Cl+3]([O-])([O-])[O-] (stereo not shown),-33.5%
